Assay outcomes as filed in PubChem.
Hits are enriched below; roughly 5.4% of the tested compounds scored in any of these assays.
PfM18AAP inh-1: PfM18AAP inhibitors, malaria aminopeptidase, primary screen, biochemical, QFRET, recombinant enzyme | M18 aspartyl aminopeptidase (Plasmodium falciparum 3D7) | H-Glu-NHMec fluorogenic cleavage | inhibition, % at 7.35 µM | 290,000 tested, 1.2% active | AID 1822, 2009;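 active = inhibition above the campaign mean inhibition over all tested compounds plus 3 SD, cut at about 28% in these data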
Granule exo inh: LAMP-1 surface exposure blockers, TALL-104 cells – cell-based, flow cytometry, MLPCN library, primary screen; inhibition, % at 10 µM; TALL-104 LAMP-1 surface exposure; cells stimulated with thapsigargin and PMA; 360,000 tested, 0.66% active;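 active = inhibition above about 55%, limit read from the data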
ALR H2O2 inh: inhibitors of human ALR sulfhydryl oxidase, primary screen, biochemical, H2O2 detection, HRP-luminol luminescence, single point | FAD-linked sulfhydryl oxidase ALR (Homo sapiens), P55789 | purified ALR, DTT oxidation | inhibition, % (no concentration beside the values) | 290,000 tested, 3.8% active | AID 485317, 2010;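 active = mean replicate inhibition above about 79%, with every replicate also reaching it, limit read from the data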
Target sequence (P55789 whole entry, looked up): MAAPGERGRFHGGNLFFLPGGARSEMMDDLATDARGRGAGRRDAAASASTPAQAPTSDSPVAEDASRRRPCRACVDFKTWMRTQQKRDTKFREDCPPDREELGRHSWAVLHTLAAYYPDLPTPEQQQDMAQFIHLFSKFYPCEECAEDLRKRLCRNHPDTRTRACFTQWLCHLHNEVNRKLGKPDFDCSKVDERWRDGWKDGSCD
SMARCA2 act: SMARCA2 (BRM) function activators, primary screen, cell-based, luminescence, high throughput; MG213 cells, MMTV-luciferase reporter, dexamethasone, overnight; activation, % at 9.1 µM; 370,000 tested, 1% active; AID 652017, 2013; in the data active = activation above about 7.8%
GASC-1 inh: inhibitors of GASC-1 histone demethylase, primary screen, biochemical, fluorescence, DELFIA europium; Lysine-specific demethylase 4C (Homo sapiens), Q9H3R0; inhibition, % at 2.35 µM; GST-JMJD2C(1-420) H3K9me3 demethylation; 330,000 tested, 0.069% active;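 active = more than half of a compound's replicate wells show inhibition beyond 50%, single wells judged on their own value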;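 also: signal counts dimethyl H3K9 product captured on neutravidin plate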
beta cell repl: inducers of MIN6 beta-cell proliferation, primary screen, ATP luminescence, uHTS. MIN6 cells proliferation, ATPlite luminescence, 48 h; cells starved in 0.2% serum; 100% = growth in 10% serum. proliferation, % at 10 µM. 330,000 tested, 0.29% active;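 active = compounds whose signal lies at least 3.5 SD above the mean of all wells on their plate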
PfM18AAP inh-2: PfM18AAP inhibitors, malaria aminopeptidase, confirmation, biochemical, QFRET, recombinant enzyme, triplicate. H-Glu-NHMec fluorogenic cleavage. inhibition, % at 7.35 µM. AID 2170, 2009. 2,400 tested, 28% active. shares compounds with PfM18AAP inh-1;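 active = mean inhibition over replicate wells above the hit cutoff set for the earlier primary screen, cut at about 29% in these data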
CTSL1 confirm: cathepsin L1 inhibitors, retest, confirmation, counter-screen for PFM18AAP inhibitor project, biochemical, QFRET, triplicate; shares compounds with PfM18AAP inh-1; purified cathepsin L1, Z-Leu-Arg-MCA fluorescence; inhibition, % at 5.96 µM; 2,400 tested, under 10 active;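 active = average inhibition across replicates above the hit cutoff set in the earlier primary screen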
Target sequence (P07711 whole entry, looked up): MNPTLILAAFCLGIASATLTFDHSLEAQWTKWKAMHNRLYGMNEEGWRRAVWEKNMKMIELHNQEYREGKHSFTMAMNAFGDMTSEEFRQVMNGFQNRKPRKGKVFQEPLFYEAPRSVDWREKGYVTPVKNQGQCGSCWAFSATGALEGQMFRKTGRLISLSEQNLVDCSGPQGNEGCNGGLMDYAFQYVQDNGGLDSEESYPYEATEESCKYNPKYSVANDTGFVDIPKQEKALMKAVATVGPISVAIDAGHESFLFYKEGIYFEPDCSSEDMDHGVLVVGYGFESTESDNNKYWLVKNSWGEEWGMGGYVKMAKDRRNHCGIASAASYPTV
Of the large screens only hits and unclear results are named; the others gave an inactive call (follow-up assays come after a bar, where shown).

Cc1ccc(C2CC(=O)N3CN(c4ccc(Br)cc4)CSC3=C2C#N)o1 (configuration not stated)	PfM18AAP inh-1 37 | PfM18AAP inh-2 inactive | CTSL1 confirm inactive
O=C(OCc1cn(Cc2ccccc2Cl)nn1)N1CCOCC1	none (no result: PfM18AAP inh-1, Granule exo inh, ALR H2O2 inh, GASC-1 inh, beta cell repl)
CC[n+]1c(C)sc2cc(OC)ccc21	PfM18AAP inh-1 37 | PfM18AAP inh-2 inactive | CTSL1 confirm inactive
O=C1N=C(N2CCOCC2)S/C1=C\c1cccs1	none
COc1ccc(-c2csc(NC(=O)CSc3ncn[nH]3)n2)cc1OC	PfM18AAP inh-1 66.2 | PfM18AAP inh-2 48.7 | CTSL1 confirm inactive
COc1ccc(-n2c(SCC(=O)NCc3ccco3)nc3sc4c(c3c2=O)CCN(C)C4)cc1	PfM18AAP inh-1 34, ALR H2O2 inh 98 | PfM18AAP inh-2 inactive | CTSL1 confirm inactive
COCCNC(=O)c1ccccc1NC(=O)Nc1ccccc1	none (no result: ALR H2O2 inh)
S=C(c1ccc(Br)cc1)N1CCN(Cc2ccccc2)CC1	PfM18AAP inh-1 42.5 | PfM18AAP inh-2 inactive | CTSL1 confirm inactive
Oc1ccc(/C=N/n2cnn(Cc3ccccc3Cl)c2=S)c(O)c1	PfM18AAP inh-1 39 | PfM18AAP inh-2 inactive | CTSL1 confirm inactive
CC(C)Cn1cnc2sc3c(c2c1=N)CCCC3	none
O=C(CNC(=O)c1cccs1)OCC(=O)c1ccccc1	none
Cc1cccc(-n2c(Cc3ccccc3)n[nH]c2=S)c1	PfM18AAP inh-1 34 | PfM18AAP inh-2 inactive | CTSL1 confirm inactive
COCCNC(=S)N(C)[C@H]1C[C@H]2c3[nH]c4c(-c5ccc6c(c5)OCO6)cccc4c3CCN2C(=O)[C@H]1[C@H](C)O	none (no result: PfM18AAP inh-1, Granule exo inh, ALR H2O2 inh, GASC-1 inh, beta cell repl)
Cc1ccc(C)c(NC(=O)Nn2cnnc2)c1	PfM18AAP inh-1 60 | PfM18AAP inh-2 41 | CTSL1 confirm inactive
Cc1cc2oc(=O)sc2cc1NS(=O)(=O)c1ccccc1	PfM18AAP inh-1 36 (no result: ALR H2O2 inh) | PfM18AAP inh-2 inactive | CTSL1 confirm inactive
O=C(Oc1ccc(C(=S)N2CCCCC2)cc1)c1ccccc1	PfM18AAP inh-1 36.6 | PfM18AAP inh-2 inactive | CTSL1 confirm inactive
CCOC(=O)CN1NC2(CCC(C)CC2)NC1=S (configuration not stated)	PfM18AAP inh-1 43 | PfM18AAP inh-2 inactive | CTSL1 confirm inactive
COc1ccc2nc(Nc3ccc4c(c3)OCO4)sc2c1	none (no result: ALR H2O2 inh)
COc1ccc(C(=O)Nn2cnnc2)c(OC)c1	PfM18AAP inh-1 34 | PfM18AAP inh-2 inactive | CTSL1 confirm inactive
Cn1c2ccccc2c(=O)c2ccc(C#Cc3ccccn3)cc21	none (no result: Granule exo inh)
Oc1ccc(/C=N/N(c2ccccc2)c2ccccc2)cc1O	PfM18AAP inh-1 66.8, ALR H2O2 inh 98.7 | PfM18AAP inh-2 41.8 | CTSL1 confirm inactive
COC(=O)C[C@H]1CC[C@H]2[C@@H](COc3ccc(NC(=O)Nc4ccccc4)cc3C(=O)N2C)O1	none (no result: PfM18AAP inh-1, Granule exo inh, ALR H2O2 inh, GASC-1 inh, beta cell repl)
CCOc1ccc(-n2c(SCc3ccc(C#N)cc3)nnc2-c2ccco2)cc1	none (no result: PfM18AAP inh-1, Granule exo inh, ALR H2O2 inh, GASC-1 inh, beta cell repl)
O=C(Nn1cnnc1)c1ccc(OC(F)(F)C(F)C(F)(F)F)cc1 (configuration not stated)	PfM18AAP inh-1 38 | PfM18AAP inh-2 inactive | CTSL1 confirm inactive
COCCCNC(=O)Cn1cc2c(n1)CCC(C)C2 (configuration not stated)	none
CCOc1ccc(-c2nc(CSCC(=O)NC3CCN(Cc4ccccc4)CC3)c(C)o2)cc1	none (no result: PfM18AAP inh-1, ALR H2O2 inh, GASC-1 inh, beta cell repl)
N#CCC(=O)N/N=C/c1ccc(OC2CSC2)cc1	PfM18AAP inh-1 40.2 | PfM18AAP inh-2 inactive | CTSL1 confirm inactive
COc1ccc(C(c2c(C)[nH][nH]c2=O)c2c(C)[nH][nH]c2=O)cc1Br	PfM18AAP inh-1 36 | PfM18AAP inh-2 inactive | CTSL1 confirm inactive
COCCN1CCCc2nc(-c3ccc(F)cc3)ccc21	none (no result: PfM18AAP inh-1, Granule exo inh, ALR H2O2 inh, GASC-1 inh, beta cell repl)
COc1ccc(S(=O)(=O)NNc2nc(C)cc(C)n2)cc1[N+](=O)[O-]	PfM18AAP inh-1 62.2 | PfM18AAP inh-2 39.0 | CTSL1 confirm inactive
CCC(CC)C(=O)N(C)c1c(C)nc2c(OCc3ccc(F)c(F)c3)cccn12	none (no result: PfM18AAP inh-1, ALR H2O2 inh, GASC-1 inh, beta cell repl)
COc1ccc2c(Cl)cc(NC(=O)Nc3c(C)cccc3C)nc2c1	none (no result: PfM18AAP inh-1, ALR H2O2 inh, GASC-1 inh, beta cell repl)
Cc1ccc(S(=O)(=O)N2C(=O)CCC2C(=O)Nn2cnnc2)cc1 (configuration not stated)	PfM18AAP inh-1 66 | PfM18AAP inh-2 32 | CTSL1 confirm inactive
Oc1ccc(/C=N/N(c2ccccc2)c2ccccc2)c(O)c1O	PfM18AAP inh-1 47.6 (no result: ALR H2O2 inh) | PfM18AAP inh-2 inactive | CTSL1 confirm inactive
CCC(=O)Oc1c(C(=O)CC)cc2c(C)cc(=O)oc2c1C	none
Cc1ccccc1OCC(=O)NCC(=O)OCC(=O)c1ccc([N+](=O)[O-])cc1	PfM18AAP inh-1 46, ALR H2O2 inh 97 | PfM18AAP inh-2 inactive | CTSL1 confirm inactive
O=C(NC(=S)Nn1cnnc1)c1ccccc1Br	PfM18AAP inh-1 79 | PfM18AAP inh-2 78 | CTSL1 confirm inactive
O=C(NC1(C(F)(F)F)Oc2ccccc2O1)N1CCCC1	PfM18AAP inh-1 75 (no result: ALR H2O2 inh) | PfM18AAP inh-2 45 | CTSL1 confirm inactive
COc1cc(OC)c(C2CC(=O)N3CN(c4ccccc4)CSC3=C2C#N)cc1OC (configuration not stated)	PfM18AAP inh-1 39 | PfM18AAP inh-2 inactive | CTSL1 confirm inactive
COc1ccc(CNS(=O)(=O)/C=C/c2ccc(F)cc2CNC(=O)OC(C)(C)C)cc1	none (no result: PfM18AAP inh-1, Granule exo inh, ALR H2O2 inh, GASC-1 inh, beta cell repl)
O=C(NCC1CCCO1)NC1(C(F)(F)F)Oc2ccccc2O1 (configuration not stated)	PfM18AAP inh-1 37 | PfM18AAP inh-2 inactive | CTSL1 confirm inactive
CCCCNC(=O)C[C@H]1C[C@@]2(C(=O)OC)C(=C[C@H](C(C)C)O[C@@H]2C2CC2)N(CCC2=CCCCC2)C1=O	none (no result: PfM18AAP inh-1, Granule exo inh, ALR H2O2 inh, GASC-1 inh, beta cell repl)
C[C@H]1CCCN1c1ccc2c(c1)O[C@H]1CCN(C1)S2(=O)=O	none (no result: PfM18AAP inh-1, Granule exo inh, ALR H2O2 inh, GASC-1 inh, beta cell repl)
N#Cc1c(NC(=O)CSc2ncn[nH]2)sc2c1CCCCC2	PfM18AAP inh-1 32.0 | PfM18AAP inh-2 inactive | CTSL1 confirm inactive
CC(=O)Nc1ccc(NC(=O)CC2Nc3cccc4cccc(c34)NC2=O)cc1 (configuration not stated)	PfM18AAP inh-1 33, ALR H2O2 inh 86 | PfM18AAP inh-2 inactive | CTSL1 confirm inactive
COc1ccc(CNC(=O)CSc2ncn[nH]2)cc1OC	PfM18AAP inh-1 33.6 | PfM18AAP inh-2 inactive | CTSL1 confirm inactive
